Gal4-VP16 FLuc = counter-screen for ROR gamma inhibitors: Gal4-VP16 reporter; Drosophila S2 Gal4-VP16 UAS-luciferase, luminescence, 20 h; Potency, µM (highest dose often 53.6 µM), inactives show at the top dose activity, negative = inhibition, most hits filed as inhibitors; hit rate 3.5% among 310,000;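 note: Gal4-VP16 expression switched on by copper sulfate through the metallothionein promoter; potency is the fitted concentration of half-maximal effect; % is set by controls: 0 for no effect and ±100 for the full control effect; nearly all actives have a fitted effect of over 50% in size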
SW480 rerep = DNA re-replication induction in SW480 cells | SW480 DNA re-replication, Hoechst DNA content imaging, 48 h | Potency, µM (series often up to 46.1 µM), for inactives: top-dose re-replication activation, actives largely listed as activators | hit rate 1.8% among 340,000 | AID 624297; note: potency is the fitted concentration of half-maximal effect; % of control where 0% means no effect; nearly all actives have a fitted effect of over 55% in size
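First, 250 cells per well were seeded. Next, compound or vehicle (23 nL) was pinned in, plates sat 48 hr at 37 C. Finally Hoechst was added for 40 min before fluorescence scanning.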
MCF10A rereplic = inducers of DNA re-replication in MCF 10A breast cells; MCF 10A DNA re-replication, Hoechst nuclear intensity, 48 h; Potency, µM (doses to about 46.1 µM), for inactives: at the top dose activity, positive = re-replication, most hits filed as activators; hit rate 2.9% among 350,000; note: potency is the fitted concentration of half-maximal effect; % of control where 0% means no effect; nearly all actives have a fitted effect of over 50% in size
RORgamma inh = inhibitors of mouse ROR gamma transcriptional activity; P51450; Drosophila S2 Gal4-RORgamma UAS-luciferase reporter, 20 h; Potency, µM (doses to about 53.6 µM), for the others: at the top dose activity change, negative = inhibition, usual class: inhibitors; hit rate 5.4% among 310,000; note: potency is the fitted concentration of half-maximal effect; % is set by controls: 0 for no effect and ±100 for the full control effect; nearly all actives have a fitted effect of over 60% in size
Target sequence (P51450 whole entry, looked up, the tested form may be a part): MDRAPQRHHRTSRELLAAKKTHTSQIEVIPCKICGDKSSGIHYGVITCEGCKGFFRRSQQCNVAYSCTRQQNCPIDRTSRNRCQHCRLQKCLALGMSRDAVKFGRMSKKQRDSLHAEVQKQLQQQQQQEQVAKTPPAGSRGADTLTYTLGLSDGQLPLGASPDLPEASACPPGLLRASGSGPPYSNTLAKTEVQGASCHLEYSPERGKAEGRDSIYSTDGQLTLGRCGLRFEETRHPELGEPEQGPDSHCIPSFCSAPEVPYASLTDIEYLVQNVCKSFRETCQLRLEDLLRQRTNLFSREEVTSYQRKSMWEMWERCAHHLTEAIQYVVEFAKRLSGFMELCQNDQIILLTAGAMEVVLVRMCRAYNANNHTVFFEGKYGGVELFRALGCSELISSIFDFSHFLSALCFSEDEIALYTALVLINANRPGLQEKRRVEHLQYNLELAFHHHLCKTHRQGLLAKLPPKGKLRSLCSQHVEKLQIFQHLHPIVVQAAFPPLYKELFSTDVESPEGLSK
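Read-out: Photinus luciferase luminescence; inhibitors lower reporter signal. Insect Schneider cells with Gal4-ROR gamma fusion under metallothionein promoter, UAS reporter; 700 uM final copper sulfate induction, 20 hr, ambient temperature.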
IL1B secr inh = inflammasome signaling inhibition, IL-1 beta readout. THP-1 LPS/ATP IL-1B secretion, AlphaLISA, 16 h; stronger effect = lower value. activity change, % at 57.5 µM. hit rate 4.7% among 360,000; in the data active = activity change below about -50%; inconclusive = mostly about -30% to -49%; note: % is set by controls: 0 for no effect and ±100 for the full control effect
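THP-1 cells pretreated 1 hr with compounds (up to 57.5 uM final), then stimulated with LPS (250 ng/mL final) plus ATP (1.25 mM final); secreted IL-1B measured by AlphaLISA after 16 hr, decreased signal indicating inhibition.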
The depositor's hits bear a star; ? = inconclusive; / = no result shown; ! = a repeat was not active; [ ] = another dose, or the depositor's remark. Only some compounds are listed: those with a hit (about 11% of all), similar ones and a draw of the others. Unless noted, calls come from the whole dose curve; as a rule, active = well fitted curve in the direction sought with a large enough effect; inconclusive = small, poorly fitted or top-dose-only effect, or another doubt; inactive = no such curve, though single readings can be large; an effect the other way counts as inactive or inconclusive.

SMILES	Gal4-VP16 FLuc	SW480 rerep	MCF10A rereplic	RORgamma inh	IL1B secr inh
O=c1[nH]c(=O)n(-c2ccccc2)c(O)c1/C=C1/C(c2ccccc2)=Nc2ccccc21	?	?	2.1µM*	21%	22
O=C1Nc2ccc(Cl)cc2C(c2ccccc2)=NC1O (centres undefined)	0%	-4%	-1%	4%	/
O=C1NC(=O)N(CCc2ccc(F)cc2)C(=O)/C1=C/c1cccs1	-9%	?	?	-20%	-97*
COc1cc(C=C2C(=O)NC(=O)NC2=O)ccc1OCc1ccc([N+](=O)[O-])cc1	0%	-18%	16%	4%	-14
N#Cc1ncc(N=Cc2ccc(N(CCCl)CCCl)cc2)s1	/	?	21µM*	/	2
Nc1nonc1C(=O)N/N=C/c1ccc([N+](=O)[O-])o1	?	?	?	?	-87*
ClC(Cl)=C(Cl)Cl	1%	/	/	-36%	/
ClC(Cl)(Cl)Cl	1%	-7%	-1%	-1%	/
CCCC[C@@H](C)[C@@H](OC(=O)C[C@@H](CC(=O)O)C(=O)O)[C@H](C[C@@H](C)CCCCCC[C@@H](O)C[C@H](O)[C@H](C)N)OC(=O)C[C@@H](CC(=O)O)C(=O)O	-9%	/	/	0%	/
C[N+]12CCC(CC1)[C@@H](OC(=O)C(O)(c1ccccc1)c1ccccc1)C2	-1%[17 µM]	-5%[20.6 µM]	-5%[20.6 µM]	-2%[2.98 µM]	/
FC(F)(F)c1ccc(CNCCc2ccc3c(c2)OCO3)cc1	8%	-6%	-2%	0%	?
CC1=NCCc2c1[nH]c1cc(O)ccc21	-4%	?	?	-24%	6
COc1ccc(NC(=O)N2CCCC3(CCN(C(=O)Oc4ccccc4)CC3)C2)cc1	1%	/	/	-21%	/
C=C(C)Cn1c(-c2cccc([N+](=O)[O-])c2)n[nH]c1=S	-7%[10 µM]	-6%	-4%	7.1µM*	19
CC(C)C1C(=O)N2CCCC2[C@]2(O)O[C@@](NC(=O)[C@@H]3C=C4c5cccc6[nH]cc(c56)C[C@H]4N(C)C3)(C(C)C)C(=O)N12 (some centres undefined)	-10%	/	/	6%	/
CC(C)c1c(CN(C)[C@@H](C)Cc2ccccc2)n(C)n(-c2ccccc2)c1=O	14%[17 µM]	13%[20.6 µM]	7%[20.6 µM]	-1%[16.9 µM]	/
C=CCn1c(O)c(C(C)=Nc2ccc(N(CC)CC)cc2)c(=O)[nH]c1=O	-3%	15µM*	?	-3%	39
C=CC[C@H](CC(=O)N(CCO)Cc1ccccc1)C(=O)NC[C@H](OC(=O)[C@@H](CC=C)CC(=O)OC(C)(C)C)c1ccccc1	/	?	?	/	-71*
CNC(=S)S	-6%	/	/	-5%	/
CO[C@@H](COC(N)=O)C1=C(N2CC2)C(=O)C(C)=C(N2CC2)C1=O	11µM*	?	4.7µM*	?	/
NCCc1c[nH]c2ccccc12	1%	3%	1%	13%	-13
CC1=C2C(=O)C3C(CC=C4C[C@@H](O)CC[C@@]43C)[C@@H]2CC[C@]12O[C@@H]1C[C@H](C)CN[C@H]1C2C (some centres undefined)	-16%	/	/	-19%	/
O=C1c2ccccc2C2(c3ccc(Cl)cc3)NCCN12 (centres undefined)	0%	-5%	?	7%	-53*
O=c1c2ccccc2nc2n1CCS2(=O)=O	?	-3%	4%	-5%	-89*
CCOc1ccc(NC(=O)C2C(C(=O)O)C3(Cl)C(Cl)=C(Cl)C2(Cl)C3(Cl)Cl)cc1 (centres undefined)	-13%	-19%	?	10%	12
SMILES	Gal4-VP16 FLuc	SW480 rerep	MCF10A rereplic	RORgamma inh	IL1B secr inh
CC(C)(C)c1nc(N2CCN(C(=O)c3ccco3)CC2)c2nnn(Cc3ccccc3Cl)c2n1	?	10%	18µM*	?	-9
CCN1C[C@@]2(COC)[C@H]3[C@@H](OC)[C@H]4C1[C@@]3([C@H](OC)C[C@@H]2O)[C@H]1C[C@@]2(O)[C@@H](OC(=O)c3ccccc3)[C@@H]1[C@@]4(OC(C)=O)[C@H](O)[C@@H]2OC	9%[17 µM]	/	/	-3%[16.9 µM]	/
COc1ccc(N2C(=O)CS(=O)C(c3ccccc3)C2=O)cc1 (centres undefined)	-1%[10 µM]	14%	?	1.3µM*	20
O=c1c2ccccc2nc(/C=C/c2ccc3c(c2)OCO3)n1-c1cccc(O)c1	-5%	/	?	25%	0
Cc1ccc(C(c2nnnn2Cc2ccccc2)N2CC=C(c3ccc(F)cc3)CC2)cc1 (centres undefined)	-16%	2%	0%	2%	-54*
CN1C[C@@H](C(=O)N[C@@]2(C)O[C@]3(O)C4CCCN4C(=O)[C@@H](Cc4ccccc4)N3C2=O)C=C2c3cccc4[nH]cc(c34)C[C@@H]21 (some centres undefined)	6%	/	/	15%	/
Cn1c(O)c(/C=C2\N=c3ccccc3=C2CCNC(=S)NC2CC2)c(=O)n(C)c1=O	-17%	?	?	-26%	-96*
O=C1CN=C(c2cccs2)c2c(sc3c2CCCC3)N1	-5%	21µM*	13µM*	-23%	29
O=C(C[n+]1ccn(CCCNP2(=O)C=C(c3ccccc3)OC(c3ccccc3)=C2)c1)c1ccccc1	-11%	?	?	-4%	-55*
COCCN1C(=O)NC(=O)/C(=C\c2ccc(F)cc2)C1=O	-6%	-5%	5.2µM*	19%	0
N#CC(Cl)(Cl)Cl	1%	/	/	11%	/
CC(C)=CC1C(C(=O)OCc2coc(Cc3ccccc3)c2)C1(C)C (centres undefined)	-11%	-1%	?	6%	/
CCOc1cc2c(cc1OCC)-n1cccc1C(c1ccc(C)cc1C)NC2 (centres undefined)	-6%	?	?	-7%	-90*
CC1(C)CN=C(Nc2nc3ccccc3s2)S1	?	-2%	1%	8.9µM*	-8
Brc1ccccc1Cn1c(-c2cncs2)nc2ccccc21	-8%	16%	21%	6.3µM*	5
COC(=O)[C@@H]1C[C@@]2(O)[C@H](O)[C@H](O)[C@H](O)C[C@H]2N1Cc1cccnc1	-3%	/	/	8%	/
CCCCCc1cc(O)c2c3c(c(=O)oc2c1)CN(C)CC3	4%	9%	5%	-25%	-57*
Cc1ccc(-c2cc(NC(=O)c3ccccc3)on2)cc1	7%	0%	?	-20%	-7
CN(Cc1ccccc1)C(=O)c1cccc(NC(=O)Cc2ccc([N+](=O)[O-])cc2)c1	/	-9%	?	/	?

Bioassay records (PubChem)
